FEN1 inhibitor – qHTS Assay for the Inhibitors of Human Flap endonuclease 1 (FEN1). Potency, µM (titrated, usually from 114 µM), hits mostly inhibitors. AID 588795, 2011. Recombinant FEN1 flap cleavage, fluorescence, 15 min. actives 0.35% (n = 390,000); note: nearly all actives have a fitted effect of over 65% in size
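FEN1 at 10 nM preincubated with compounds 15 min at room temperature, then flap DNA substrate added at 50 nM final. Signal read at 0 and 15 min; concentration-response fitted with four-parameter Hill equation.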
GRP78 ERSR act – qHTS for Inducers of the Endoplasmic Reticulum Stress Response (ERSR) in Human Glioma: qHTS. actives 0.02% (n = 420,000). U87-MG GRP78 promoter luciferase reporter, 16 h. Potency, µM, actives largely listed as activators. AID 602332, 2012; note: series mostly up to about 76 µM; nearly all actives have a fitted effect of over 35% in size
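Stably transfected U87-MG human glioma cells carrying a GRP78-based luminescent sensor were seeded at 1000 cells/well, pin-dosed with compounds and incubated 16 h. Luciferase reagent was then added, and end-point luminescence was read after 10 min at room temperature.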
PI5P4Ka inh – qHTS for Inhibitors of phosphatidylinositol 5-phosphate 4-kinase (PI5P4K); PI5P4Kalpha enzyme, ADP-Glo luminescence, 60 min; active compounds read low; max response, %; Phosphatidylinositol 5-phosphate 4-kinase type-2 alpha (Homo sapiens), P48426; actives 1.2% (n = 330,000); active = max response of -50% or lower; inconclusive = between -30% and -50%; inactive = -30% or higher; note: value at the top dose of about 77 µM
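ADP-Glo luminescence end-point read after a 60 min room-temperature kinase reaction of PI5P4Kalpha plus substrate, initiated with ATP at 5 microM final. Buffer: 0.038 M HEPES pH 7.4, EGTA, 0.1% CHAPS, 5% DMSO.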
PGK inhibitor – qHTS Assay to Find Inhibitors of Phosphoglycerate Kinase; Phosphoglycerate kinase, glycosomal (Trypanosoma brucei brucei), P07378; PGK/GAPDH coupled, Kinase-Glo luminescence, 60 min; Potency, µM (titrated, usually from 57.5 µM), actives largely listed as inhibitors; actives 0.043% (n = 380,000); AID 602233, 2012; note: nearly all actives have a fitted effect of over 60% in size
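Recombinant glycosomal PGK reaction used 1,3-bisphosphoglycerate generated in-well by GAPDH (100nM final) in 100mM TEA pH 7.6, 5mM MgCl2, 0.01% Tween-20. After 60 minutes at room temperature, ATP was read by Kinase-Glo Plus luminescence end-point.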
WRN inhibitor – qHTS for Inhibitors of WRN Helicase | Bifunctional 3'-5' exonuclease/ATP-dependent helicase WRN (Homo sapiens), Q14191 | WRN helicase unwinding, fluorescent forked duplex, kinetic | Potency, µM (highest dose often 114 µM), most hits filed as inhibitors | actives 0.46% (n = 360,000); note: nearly all actives have a fitted effect of over 55% in size
Target sequence (Q14191 whole entry, looked up): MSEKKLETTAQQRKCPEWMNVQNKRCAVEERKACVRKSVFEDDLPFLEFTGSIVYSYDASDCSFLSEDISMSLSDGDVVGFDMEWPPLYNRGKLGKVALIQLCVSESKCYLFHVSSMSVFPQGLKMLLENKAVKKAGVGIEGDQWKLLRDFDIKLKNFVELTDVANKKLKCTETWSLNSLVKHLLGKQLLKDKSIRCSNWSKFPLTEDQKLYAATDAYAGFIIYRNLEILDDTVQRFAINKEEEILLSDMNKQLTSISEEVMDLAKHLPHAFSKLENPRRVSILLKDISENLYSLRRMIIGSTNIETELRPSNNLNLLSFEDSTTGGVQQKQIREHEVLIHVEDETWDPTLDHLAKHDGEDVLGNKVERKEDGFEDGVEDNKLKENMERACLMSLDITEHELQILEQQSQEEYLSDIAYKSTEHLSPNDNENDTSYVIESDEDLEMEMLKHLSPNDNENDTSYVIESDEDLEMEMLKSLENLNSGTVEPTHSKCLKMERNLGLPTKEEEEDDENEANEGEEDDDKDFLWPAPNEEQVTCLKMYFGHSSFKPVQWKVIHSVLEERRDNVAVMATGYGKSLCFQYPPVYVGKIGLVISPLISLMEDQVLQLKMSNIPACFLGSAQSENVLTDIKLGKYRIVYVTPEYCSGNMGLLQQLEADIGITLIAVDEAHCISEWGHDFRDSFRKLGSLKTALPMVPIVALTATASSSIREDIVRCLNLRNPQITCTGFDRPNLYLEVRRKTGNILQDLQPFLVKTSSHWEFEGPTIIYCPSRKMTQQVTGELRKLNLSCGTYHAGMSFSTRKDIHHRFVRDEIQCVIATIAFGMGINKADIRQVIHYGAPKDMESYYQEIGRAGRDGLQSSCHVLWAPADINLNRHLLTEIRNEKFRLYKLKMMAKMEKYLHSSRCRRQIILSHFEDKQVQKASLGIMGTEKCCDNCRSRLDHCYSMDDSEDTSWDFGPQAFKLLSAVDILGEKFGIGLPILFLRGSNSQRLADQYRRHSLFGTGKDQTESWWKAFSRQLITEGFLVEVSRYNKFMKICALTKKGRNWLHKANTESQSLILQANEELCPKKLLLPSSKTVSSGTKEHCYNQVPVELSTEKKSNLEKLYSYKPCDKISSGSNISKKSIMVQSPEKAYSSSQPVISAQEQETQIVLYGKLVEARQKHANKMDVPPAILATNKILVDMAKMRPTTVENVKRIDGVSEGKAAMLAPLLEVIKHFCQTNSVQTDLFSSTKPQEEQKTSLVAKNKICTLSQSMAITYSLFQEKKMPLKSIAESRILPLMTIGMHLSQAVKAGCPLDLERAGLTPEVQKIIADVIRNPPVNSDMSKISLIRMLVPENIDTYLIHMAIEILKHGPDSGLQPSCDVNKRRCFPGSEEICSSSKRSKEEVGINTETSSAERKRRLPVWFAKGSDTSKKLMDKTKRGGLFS
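Primary qHTS, 1536-well format. 20 nM WRN + compound, 15 min RT; start with 100 nM forked fluorophore/quencher duplex, 2 mM ATP (final); kinetic read ex 525/em 598 nm.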
Pin1 inhibitor – qHTS Assay to Find Inhibitors of Pin1 | Peptidyl-prolyl cis-trans isomerase NIMA-interacting 1 (Homo sapiens), Q13526 | Pin1 FP peptide displacement, HiFluor488, 10 min | Potency, µM (highest dose often 115 µM), most hits filed as inhibitors | actives 0.009% (n = 390,000); active = well fitted inhibition curve with a large enough effect in the polarisation, with a control signal flat, not every such curve was filed as active; inconclusive = small, poorly fitted or top-dose-only effect, or effect the other way, or a change in a side signal; inactive = no such curve, though single readings can be large or run the other way; the % refers to the polarisation
Numbers stand for hits; – = inactive; ? = inconclusive; · = no result given; [ ] = remark or other dose. Hits are enriched below; roughly 1.3% of the tested compounds scored in any of these assays. Unless noted, calls come from the whole dose curve; as a rule, active = well fitted curve in the direction sought with a large enough effect; inconclusive = small, poorly fitted or top-dose-only effect, or another doubt; inactive = no such curve, though single readings can be large; an effect the other way counts as inactive or inconclusive.

SMILES | FEN1 inhibitor | GRP78 ERSR act | PI5P4Ka inh | PGK inhibitor | WRN inhibitor | Pin1 inhibitor
O=C(O)CCCN1C(=O)c2cccc3cccc(c23)C1=O | – | – | – | – | – | –
N=C1/C(=C/c2ccc(Br)o2)C(=O)N=C2SC(CC(=O)N3CCCC3)=NN12 | ? | – | ? | – | 50.1µM | –
COc1ccc2c3c(cccc13)C(=O)CC2 | 50µM | – | – | – | – | ·
O=C(/C=C/c1ccco1)Nc1cccc(C(=O)Nc2ccccc2C(=O)O)c1 | 50µM | – | -69 | 32µM | ? | ?
CN(C)CCNc1cccc2sc3ccc(O)cc3c(=O)c12 | · | ? | – | · | ? | ·
CCOC(=O)C1=C(C)N(CCCC(=O)O)C(=O)NC1c1ccccc1Cl (stereo not given) | – | – | -89 | – | – | –
CC(=O)NC1C(=O)N(CCN2CCOCC2)c2ccc(F)cc21 (stereo not given) | 50µM | – | – | · | –[11.6 µM] | –
CCOc1ccc(-c2nc3c(c(SCC(=O)Nc4ccccc4C)n2)Cc2ccccc2O3)cc1 | – | – | · | – | · | –
CCCC(=O)O[C@]1(C(=O)COC(=O)CC)[C@@H](C)C[C@H]2[C@@H]3CCC4=CC(=O)C=C[C@@]4(C)[C@@]3(F)[C@H](O)C[C@@]21C | · | – | · | · | · | ·
COCc1c(C(=O)NC2CCCCCC2)cnn1-c1nccc(-c2cc(C)sc2C)n1 | · | – | · | · | · | ·
O=c1oc(-c2ccc(O)c(O)c2)cc2cc(O)cc(O)c12 | 35.5µM | ? | -66.3 | – | 50.1µM | ?
COc1ccc(-n2c(C)cc(/C=C3\SC(=S)NC3=O)c2C)cc1 | – | – | ? | – | – | ?
Clc1ccccc1OCc1nnc(-c2ccccc2Br)o1 | – | – | – | – | – | –
O=c1[nH]c(/C=C\c2cccc(O)c2)nc(O)c1[N+](=O)[O-] | – | – | -81 | – | – | ·
O=C(COC(=O)c1ccc(Br)o1)NCc1ccc(F)cc1 | – | – | – | – | – | –
COC1=C/C(=C/c2c(N)n3c(nc2=O)sc2cc(S(C)(=O)=O)ccc23)C=CC1=O | – | – | -76 | – | –[11.6 µM] | ?
O=C(/C=C/c1ccco1)c1cccc([N+](=O)[O-])c1 | – | – | -73 | – | ? | ?
Cc1ccccc1-c1n[nH]c(=S)o1 | – | – | – | – | – | –
CC(=O)NC1C(=O)N(CCN2CCOCC2)c2ccc(C)cc21 (stereo not given) | ? | – | – | 20µM | – | 50µM
CCOc1ccc2nc(SCC(=O)Nc3ccc(S(=O)(=O)N4CCCC4)cc3)c(C)cc2c1 | 39.8µM | – | – | – | – | ?
COC(=O)/C=C/COc1ccccc1[N+](=O)[O-] | ? | – | -67 | – | – | –
COc1ccc(-c2nc3cc(C)ccc3cc2CN(C(=O)c2ccc(C)s2)C2CC2)cc1OC | · | – | · | · | · | ·
COc1cc(/C=C(\C#N)C(=O)Nc2ccccn2)ccc1O | – | – | -52 | – | – | –
NS(=O)(=O)c1ccc(NC(=O)/C=C/c2ccco2)cc1 | – | – | -63 | ? | ? | –
Cc1cc[n+](C)c2ccccc12 | ? | – | · | · | · | ·
SMILES | FEN1 inhibitor | GRP78 ERSR act | PI5P4Ka inh | PGK inhibitor | WRN inhibitor | Pin1 inhibitor
O=C1c2ccccc2C(=O)c2c1cccc2N1CCCC1 | ? | – | – | – | ? | –
CS(=O)(=O)Nc1cccc(-c2cc(NC=O)c3ncc(-c4ccc(F)cc4)n3c2)c1 | · | – | ? | · | – | ·
Cc1ccc(NC(=O)N/C=C/c2ccco2)cc1C | – | – | -57 | – | – | –
O=C1c2ccccc2C(=O)N1c1ccncc1 | · | · | · | · | · | –
CCOC(=O)C1=C(C)N(CCCC(=O)O)C(=O)NC1c1ccc(Cl)cc1Cl (stereo not given) | – | – | -98 | – | – | –
Cc1ccc(C(=O)Nc2ccc3c4c(cccc24)CC3)cc1[N+](=O)[O-] | – | – | – | – | – | –
COc1ccc2c(c1)-c1nc(/N=C/c3ccc(O)c(OC)c3)sc1CC2 | – | – | – | – | 79µM | ?
Cc1cc2c(s1)c1cnn(Cc3c(F)ccc(C)c3F)c(=O)c1n2C | · | · | · | · | · | –
Cc1ccc(Cn2c(/C=C/c3ccco3)nc3ccccc32)cc1 | – | ? | -64 | – | – | –
COc1ccc(C(=O)NNC(=O)c2ccccn2)cc1 | – | – | -57 | ? | – | –
Cc1cc(C(F)(F)F)nn1Cc1n[nH]c(=S)n1-c1ccc(Cl)cc1 | – | – | – | – | – | –
CSCCC1C(C#N)=C(N)Oc2n[nH]c(-c3cccs3)c21 (stereo not given) | – | – | -65 | – | – | –
Cc1ccc(Cc2cnc(NC(=O)c3ccco3)s2)cc1 | – | – | · | – | – | –
O=C1C=CC(=O)c2c(O)c(CO)c(CO)c(O)c21 | 16µM | – | -89 | 8.9µM | 7.9µM | ·
CCCCCC/C=C\CCCCCCCc1cccc(O)c1C(=O)O | · | – | · | · | · | ·
O=C(N/N=C/c1ccc(-c2ccccc2[N+](=O)[O-])o1)c1cncc(Br)c1 | – | – | – | – | – | –
CCS(=O)(=O)c1nn2c(N)c(/C=C3/C=CC(=O)C(OC)=C3)c(=O)nc2s1 | – | – | -84 | – | – | ?
O=C(NC[C@@H]1CCCN2CCCC[C@H]12)c1cnn(-c2nccc(-c3ccco3)n2)c1C1CC1 | · | – | · | · | · | ·
COC1=C/C(=C/c2c(N)n3nc(-c4ccc(C)cc4)sc3nc2=O)C=CC1=O | ? | – | -74 | – | –[11.6 µM] | ?
O=[N+]([O-])c1cc(/C=N\Nc2nc(-c3ccccc3)cs2)ccc1O | ? | – | -63 | – | ? | ?
Cc1cc(C)cc(NC(=O)C2CC23CCN(Cc2ccc4ncccc4c2)CC3)c1 (stereo not given) | · | – | · | · | · | ·
CCn1c(CSc2nc3ccccc3s2)n[nH]c1=S | – | – | · | – | – | –

Assay outcomes: PubChem, National Center for Advancing Translational Sciences (NCATS)
